From PubChem BioAssay (NCI)
This is part of a sample that, as a whole, favours compounds with a hit. Of some 83,000 tested, about 20% had one in any assay.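 Plates (96-well) were seeded with cells, treated with compound at one concentration, and incubated for 48 hours before percent growth was determined.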 Unmarked numbers belong to inactive results. Active and inactive are the calls of the source. Rule for the calls: active = growth percent below 10; inactive = the rest.

tested on: HL-60(TB) leukemia; test: NCI-60 one-dose screen, 48 h (100 = growth as untreated, 0 = no growth, -100 = all killed); settings: 10 µM unless noted

Compound	growth
O=C(Nc1ccc(Nc2ncccn2)cc1)NC1C=c2ccccc2=CC1 (stereo not given)	74.1%
COc1ccc(C(=O)COc2cccc(/C=C3\Cc4ccccc4C3=O)c2)cc1	73.4%
CCCn1c(=S)sc2c(Cl)nc(C)nc21	130%
O=[N+]([O-])c1ccc(SSc2ccc([N+](=O)[O-])cc2Cl)c(Cl)c1	92.5%
Cc1ccc(S(=O)(=O)NNC(=O)/C(=C\c2ccc(Cl)cc2)c2nc3ccccc3s2)cc1	89.7%
O=C(OC[C@@H]1CO1)c1cccc2c(=O)c3ccccc3[nH]c12	-51.4% (active)
CCN(CC)CCOc1ccc(C(=O)/C=C\c2ccc(Cl)cc2Cl)cc1	-29.2% (active)
Cc1ccccc1NC(=O)Cn1cc(CN2CCN(c3ccnc4cc(Cl)ccc34)CC2)nn1	22.2%
CCOc1ccccc1-n1c(CN2CCN(C(=O)COc3ccc(CNCCCCCCN4C5CCCC4CC(OC(=O)Nc4cc(C)ccc4OC)C5)cc3)CC2)nc2ccccc2c1=O (stereo not given)	-76% (active)
O=S(Cc1ccccc1)/C(=C/NC(=S)Nc1ccccc1)c1ccccc1 (stereo not given)	106%
C=C(C)C1CCC2(C(=O)O)CCC3(C)C(CCC4C5(C)CCC(O)C(C)(C)C5CCC43C)C12 (stereo not given)	-40% (active)
O=C1C2CC=CCC2C(=O)N1CNc1ccc(Cl)cc1 (stereo not given)	52.9%
COc1c(B(O)O)cc(C)cc1-c1nc2ccc3[nH]ncc3c2c2c1CCCC2	13.3%
c1ccc(Cn2cc3c(c2)-c2oncc2CC3)cc1	11.5%
O=C(Cc1ccc(F)c(F)c1)Nc1cc(C2(C(F)(F)F)CC2)nn1Cc1ccccc1	11.9%
C=CCC(OC(C)=O)c1ccc(C(C)C)cc1 (stereo not given)	83.1%
NCCNc1nc2ccccc2c2c(=O)c3cccc(F)c3sc12	53%
CC1=CC2C(C(O)CC3(C)C2CC(C)C32OCOC23COCO3)C2(C)C/C(=C/O)C(=O)C=C12 (stereo not given)	-12.3% (active)
NS(=O)(=O)c1ccc(C(=O)N=Nc2c(O)[nH]c3ccc(Cl)cc23)cc1	102%
Cc1nc(Nc2cccnc2)sc1C(=O)/C=C/c1ccc(F)cc1	12.6%

Compound	growth
COC(=O)Nc1nc2ccc(C(=O)C3CC3)cc2[nH]1	-56.2% (active)
CC(=O)c1c(Nc2cccc(F)c2)[nH]c2c(Cl)cc(Cl)c(Cl)c2c1=O	-36.5% (active)
COc1ccc2c(c1)CCCN2c1c2ccccc2nc2ccccc12	5.6% (active)
CCN(CC)C(=O)CC1=C(C)/C(=C/c2[nH]c(-c3ccc[nH]3)cc2OC)N=C1C	0.518% (active)
Clc1nc(Cl)c2ncn(-c3ccccc3)c2n1	46.1%
CCOC(=O)C(=CNc1ccccc1[N+](=O)[O-])C(=O)OCC	90.8%
COC(=O)[C@]12CC[C@@H](C)[C@H](C)[C@@H]1C1=CC[C@@H]3[C@@]4(C)C(C=O)=C[C@@](C)(COC(=O)/C=C/c5ccccc5)[C@@H]4[C@H](O)C[C@@]3(C)[C@]1(C)CC2	-13% (active)
CN(C)CC(O)c1ccc2cc(Br)c3ccccc3c2c1 (stereo not given)	43.7%
Nc1ccc(-c2nc3ccc4[nH]ncc4c3c3c2CCCC3)cc1F	8.91% (active)
CCOC(=O)c1cc(C(=O)c2ccc(OC)cc2)n2ccc(/C=C/c3cc[n+](CC(=O)c4ccc(OC)cc4)cc3)cc12	0.722% (active)
N#CC1c2ccccc2C=CN1C(=O)N(c1ccccc1)c1ccccc1 (stereo not given)	-8.07% (active)
CN1C(=O)/C(=C/c2ccc(C(=O)Nc3ncc(Cc4cc(Cl)ccc4Cl)s3)cc2)SC1=S	91%
CCOc1cc(Cl)c(C(C)NC(=O)c2cccc(OC)c2)cc1OCC (stereo not given)	-32.8% (active)
Cn1cc(-c2nc(-c3c[nH]c4ncccc34)cs2)c2cccnc21	48.1%
CC(C)CSc1oc(-c2ccccc2)nc1S(=O)(=O)c1ccccc1	82%
CC(C)(C)c1ccc(S(=O)(=O)N[C@H]2CC[C@H]3[C@@H]4CCc5cc(O)c([N+](=O)[O-])cc5[C@H]4CC[C@]23C)cc1	60.7%
COc1ccc(-c2nn(-c3ccccc3)cc2/C=C2\SC(=S)N(CCc3ccc(O)cc3)C2=O)cc1	84%
Cc1cc(Nc2nc(C(=O)Nc3ccccc3)nc3ccccc23)n[nH]1	63.5%
C#CC(=O)/C=C/CCCCCCC#CC(=O)CCC(=O)C#CCCCCCC/C=C/C(=O)C#C	-70.1% (active)
O=C1Nc2ccccc2/C1=C/c1c[nH]c2ccccc12	102%
